Laboratory results: PubChem BioAssay (Tox21)
Records with an inconclusive call do not appear. A call without a number means that no potency is given here. A number with no mark means an inactive call. The source made the active and inactive calls. Calls follow the shape of the full dose curve.

Test: cAMP Responsive Elements (CRE) small molecule agonists, cell-based qHTS assay (AID 1963590)
Settings: CRE-bla HEK293T, beta-lactamase FRET ratio, 3 h; series mostly up to 92.4 µM; activation: at the top concentration
Procedure, shortened: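 HEK 293T CRE-bla, 2,000 cells/well, 18 h preincubation 37 C/5% CO2; cpds (DMSO) pinned, 3 h; LiveBLAzer B/G FRET substrate, 2 h RT.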
For `S=C(NC1CCCCC1)NC1CCCCC1`, the Potency was “inactive”. In the case of `CC(C)(N=C=O)c1cccc(C(C)(C)N=C=O)c1`, the Potency is reported as “inactive”. With `C[N+](C)(C)CC(O)CCl` (stereo not given) the “activation” value was -0.352%. For `Cn1sccc1=O`, the Potency was “inactive”. With `NCCNCCNCCNCCN` the Potency was “inactive”. For `COc1ccc(N)c(C)c1`, the Potency was “inactive”. In the case of `O=C(O)c1ccc(C(=O)O)c(C(=O)O)c1`, the Potency is reported as “inactive”. `CCCCCCCCCCCC(=O)N(C)CC(=O)O` showed an activation of -0.74% [at 8.39 µM]. In the case of `CC(=O)OC1CC(C)OC(C)O1` (stereo not given), the Potency is reported as “inactive”. For `CC(C)CC(C)O` (stereo not given), the Potency was “inactive”. With `COCc1ccc(COC)cc1` the “activation” value was 1.59%. In the case of `CCCCNc1ccccc1`, the “activation” value is reported as 0.318%. In the case of `O=C1CCCCC1`, the Potency is reported as “inactive”. With `CCC(C)c1ccccc1O` (stereo not given) the Potency was “inactive”. With `Cc1cccc(C)c1[N+](=O)[O-]` the Potency was “inactive”. With `N#Cc1ccc(C2CCCc3cncn32)cc1` (stereo not given) the “activation” value was -0.367% [at 42.5 µM]. With `CC(=O)OC/C=C(\C)CC/C=C(\C)CCC=C(C)C` the Potency was “inactive”. With `O=C1CCC(=O)O1` the “activation” value was 0.0211%. In the case of `CS(=O)(=O)c1ccc(Cl)cc1`, the Potency is reported as “inactive”. For `Cc1cccnc1`, the Potency was “inactive”. In the case of `CS(=O)(=O)O`, the “activation” value is reported as 0.851%. With `CNCCS(=O)(=O)O` the “activation” value was -2.02%. In the case of `NC(=Nc1ccccc1)Nc1ccccc1`, the “activation” value is reported as 3.16% [at 42.5 µM]. In the case of `O=C(O)c1ccccc1C(c1ccc(O)cc1)c1ccc(O)cc1`, the Potency is reported as “inactive”. For `C[n+]1ccn(CCO)c1`, the Potency was “inactive”. With `CCOC(=O)c1c(C)n(C)c2ccc(O)cc12` the “activation” value was 3.93% [at 42.5 µM]. In the case of `CC1=CC[C@@H]2C[C@H]1C2(C)C`, the activation is reported as 0.0762% [at 19 µM]. In the case of `c1ccc2c(c1)-c1cccc3c1c-2cc1ccccc13`, the “activation” value is reported as -0.115%. In the case of `C=CC(=O)NCOCCCC`, the Potency is reported as “inactive”. For `CCCCCCCCCCCCCCCCCCOCC(O)CO` (stereo not given), the “activation” value was -0.931% [at 42.5 µM].
